# In PubChem BioAssay (NCI):
# This is part of a sample that, as a whole, favours compounds with a hit. Of some 83,000 tested, about 20% had one in any assay.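 In brief: 96-well plates, 48 h treatment, single concentration, percent growth endpoint.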 Values without a mark were called inactive. Calls of active or inactive are those of the source. How the source made its calls: active means growth percent below 10; inactive means the rest.
# Experiments:
# Assay in all cases: NCI-60 one-dose screen, 48 h (100 = growth as untreated, 0 = no growth, -100 = all killed)
# Conditions in all cases: 10 µM unless noted
# NCI-H23 lung = tested on: NCI-H23 lung
# NCI-H226 lung = tested on: NCI-H226 lung
# NCI-H322M lung = tested on: NCI-H322M lung
# HOP-62 NSCLC = tested on: HOP-62 NSCLC
# NCI-H460 lung = tested on: NCI-H460 lung
# HOP-92 NSCLC = tested on: HOP-92 NSCLC
# NCI-H522 lung = tested on: NCI-H522 lung
# A549/ATCC NSCLC = tested on: A549/ATCC NSCLC
# 786-0 renal = tested on: 786-0 renal
# COLO 205 colon = tested on: COLO 205 colon
SMILES,growth (NCI-H23 lung),growth (NCI-H226 lung),growth (NCI-H322M lung),growth (HOP-62 NSCLC),growth (NCI-H460 lung),growth (HOP-92 NSCLC),growth (NCI-H522 lung),growth (A549/ATCC NSCLC),growth (786-0 renal),growth (COLO 205 colon)
Cc1cccc(NC(=O)CSc2nc3ccccc3[nH]2)c1,94.6%,92%,97%,88.7%,105%,88.4%,90.9%,101%,103%,110%
Cc1cc(NCCCCNc2ccnc3cc(Cl)ccc23)nc(Nc2ccc(C(=O)N3CCCCC3)cc2)n1,41.3%,98.6%,22.9%,21.2%,6.46% (active),63.6%,-42.2% (active),13.1%,-87.6% (active),-67.8% (active)
CCN(CC)CCCCCCNc1cc(OC)c(Cl)c2cccnc12,76.9%,78.7%,92.7%,69.1%,83.9%,58.8%,81.1%,96.7%,73.9%,55.1%
N#C/C(=C\c1ccc(Br)cc1)n1nnc2cc(F)c(F)cc21,28.5%,37.3%,58.6%,25.9%,30.5%,-9.69% (active),19.9%,41.5%,23.2%,25.7%
CC/C=C/C/C=C/C/C=C/C/C=C/C/C=C/C/C=C/CCC(=O)Nc1ccn([C@@H]2O[C@H](CO)[C@@H](O)C2(F)F)c(=O)n1,1.56% (active),8.09% (active),51.9%,8.82% (active),9.01% (active),32.1%,39.8%,17.6%,0.0768% (active),11.8%
Fc1c[c-]c(-c2ccccn2)c(F)c1.[CH3-].[Pt+2].c1ccc(P(C[PH+](c2ccccc2)c2ccccc2)c2ccccc2)cc1,-51.1% (active),3.56% (active),2.51% (active),0.563% (active),-68.8% (active),-80.7% (active),-24% (active),-0.672% (active),-52.5% (active),-29.9% (active)
Cc1ccc(Cl)c(NS(=O)(=O)c2ccc(-c3cnc(C4CC4)o3)cc2)c1,36.2%,33.8%,44.4%,42.7%,14.3%,73.9%,3.84% (active),26.5%,27.8%,-0.408% (active)
Cn1ccc2c(c1=O)C(=O)c1nccc3c1c-2nc1ccccc13,-66.6% (active),83.1%,17.4%,-86.6% (active),-74.7% (active),62.8%,-68.5% (active),-87.4% (active),-95.5% (active),-75.5% (active)
COc1cc(C2CC(=O)Nc3c2c(C)nn3-c2nc3ccccc3[nH]2)c(OC)c2c1OCO2 (stereo not given),86.9%,84.8%,86.9%,75.8%,66.7%,85%,71.2%,52.4%,78.6%,91.9%
COc1cc(-c2nc(N3CCN(C)CC3)c3ccccc3n2)cc(OC)c1OC,74.4%,66.2%,84.4%,47.3%,84.5%,44.3%,8.58% (active),72.5%,47.5%,81.5%
O=C(Nc1cccc2c(O)c(N=Nc3ccc(S(=O)(=O)Nc4nccs4)cc3)cc(N=Nc3ccc(S(=O)(=O)Nc4nccs4)cc3)c12)C(Cl)Cl,103%,98.8%,89.7%,96.8%,73.4%,24.7%,-42.5% (active),92.2%,103%,99%
CCN1CCN(c2nc(C)cc(NCc3cc(Nc4ccnc5cc(Cl)ccc45)ccc3F)n2)CC1,46.5%,69.1%,50.5%,12%,-12.6% (active),36%,-14.8% (active),28%,-51.2% (active),-56.4% (active)
CCN(CC)CCN1CC(O)=C(c2nc(-c3ccc(Cl)cc3)cs2)C1=N,65.2%,99.2%,15.6%,-53.3% (active),8.48% (active),-44.3% (active),49.8%,46.8%,-68.5% (active),-58.3% (active)
Cc1ccc(S(=O)(=O)N/N=C\c2cc(Cl)ccc2O)cc1,96.8%,96.4%,114%,105%,93.7%,72.9%,80.3%,82%,74.5%,96.9%
COc1ccc(-c2nc(SC(C)C)nc(NNC(N)=S)c2C#N)cc1,69.7%,86.4%,91.3%,63.7%,22.4%,41.2%,12.8%,49.2%,85%,99.9%
OC(COc1ccccc1Cl)COc1ccccc1Cl,94.1%,95.3%,110%,117%,107%,102%,88.3%,93.2%,103%,112%
COc1ccc(/C=N\NC(=O)c2cc(-c3ccc(Br)cc3)n(-c3ccc(S(N)(=O)=O)cc3)n2)cc1,71.7%,77.8%,63.1%,48%,38.5%,46.8%,18.9%,52.1%,66.9%,62.2%
CCN(CC)CCn1nc2c3c(cccc3c1=O)-c1ccccc1-2,23.7%,-39.9% (active),30.6%,11.1%,3.42% (active),-6.84% (active),10.8%,1.36% (active),33.3%,15.8%
NC(=N\N=C/c1cccc([N+](=O)[O-])c1)/C(N)=N\N=C/c1cccc([N+](=O)[O-])c1,78.4%,64%,110%,10.6%,-21.5% (active),73.9%,66.9%,15.6%,109%,19.4%
Cc1c(C(=O)OC(=NC2CCCCC2)NC2CCCCC2)sc2c1c(=O)nc1c(C#N)n[nH]n12,97.3%,131%,115%,89.5%,112%,-16.8% (active),89.2%,108%,92%,120%
c1ccc2cc3nc4cc5ccccc5cc4nc3cc2c1,88.8%,97.3%,109%,83.5%,99.8%,94.3%,99%,88.4%,108%,77.7%
COc1cc(C2NC(=O)c3ccccc3N2)ccc1OCCCCCOc1c(OC)cc(C2=NOC(c3cc(OC)c(OC)c(OC)c3)C2)cc1OC (stereo not given),59.5%,71.5%,103%,95.1%,63.4%,38.3%,56.3%,67.5%,95%,108%
COc1ccc(C2CC(c3cccc(OC)c3)=NN2C(=O)c2cc(OC)c(OC)c(OC)c2)cc1 (stereo not given),30.6%,79.9%,45.1%,39.9%,11.4%,35.9%,2.3% (active),32.5%,21.6%,-1.64% (active)
O=C(NCCNc1cc(-c2cn(-c3ccccc3)nc2-c2cccc(O)c2)ccn1)Nc1ccccc1,69.4%,70.6%,95.3%,63.7%,86.2%,54.5%,70.8%,52.5%,71.4%,81.2%
CCCCCCN(CCCCCC)c1ccc(/C=C2/SC(=O)N(c3nc(N4CCCC4)nc(N4CCCC4)n3)C2=O)c(C)c1,47.2%,92.5%,99%,119%,57.5%,-3.12% (active),53.2%,54.2%,63.5%,82.1%
O=C(c1ccc(Nc2nccc(NCCCCNc3ccnc4cc(Cl)ccc34)n2)cc1)N1CCCCC1,45.3%,91.3%,51.3%,69.7%,12.9%,59.2%,33.2%,25.8%,0.767% (active),-58.6% (active)
COc1cc(OC)cc(C2CC(=O)Nc3c2c(C)nn3-c2nc3ccccc3[nH]2)c1 (stereo not given),5.52% (active),36.5%,59.9%,-44.2% (active),5.89% (active),0.274% (active),3.99% (active),15.2%,25.4%,51.4%
